Screening results from PubChem.
MCL1-BIM inh – inhibitors of human MCL1 binding to BIM-BH3 peptide. Q07820. GST-MCL1 / FITC-Bim-BH3 fluorescence polarization. inhibition, % at 10.9 µM. 320,000 compounds, 0.68% hits;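 active = inhibition above the mean inhibition of all tested compounds plus 3 SD, set per campaign, cut at about 40% in these data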;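 also: higher means more loss of mP so more displacement of Bim peptide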
Mcl1-Bid inh – Mcl-1/Bid interaction inhibition; Q07820; TR-FRET Mcl-1/Bid-Dy647 peptide binding, 1536-well; inhibition, % at 21.7 µM; 220,000 compounds, 0.97% hits; AID 1021;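 active = compounds that cut the binding signal by more than half at the single screening dose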;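 also: His-tagged Mcl-1 with europium anti-His antibody binding Bid BH3 peptide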
Mcl1-Noxa inh – Mcl-1/Noxa interaction inhibition | TR-FRET Mcl-1/Noxa peptide binding, 2 h | inhibition, % at 21.7 µM | Q07820 | 220,000 compounds, 1.5% hits;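 active = compounds that cut the protein-peptide binding signal by more than 50% relative to plate controls in a single-dose test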;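 also: His-tagged Mcl-1 with rhodamine Noxa BH3 peptide and terbium anti-His antibody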
eIF4E-4G inh – inhibitors of eIF4E and eIF4G interaction in translation initiation; TR-FRET eIF4E-eIF4GI(517-606) binding, 2 h; P63073+Q04637; inhibition, % at 21.7 µM; AID 782; 220,000 compounds, 0.37% hits;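 active = inhibition above about 30%, limit read from the data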
Bim-Mcl-1 – disrupts Bim peptide binding to human Mcl-1. Q07820. Bead-based flow cytometry, Bim peptide-Mcl-1 binding. inhibition, % at 10 µM. 190,000 compounds, 0.1% hits; in the data active = inhibition above about 40%
14-3-3 Bad PPI – disrupts binding of bovine 14-3-3 zeta to phospho-Bad peptide. P63103. TR-FRET 14-3-3zeta/Dy647-pBad peptide displacement, 1 h. AID 781. 220,000 compounds, 0.71% hits. inhibition, % at 21.7 µM;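 active = inhibition above about 70%, limit read from the data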
Target sequence (P63103 whole entry, looked up): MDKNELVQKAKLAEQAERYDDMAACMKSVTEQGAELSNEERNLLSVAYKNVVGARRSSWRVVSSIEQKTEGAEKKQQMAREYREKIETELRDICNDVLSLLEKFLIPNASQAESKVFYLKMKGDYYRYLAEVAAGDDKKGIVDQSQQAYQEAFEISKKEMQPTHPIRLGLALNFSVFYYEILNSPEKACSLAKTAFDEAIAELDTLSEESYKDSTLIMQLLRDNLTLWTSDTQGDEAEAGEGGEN
Of the large screens only hits and unclear results are named; the others gave an inactive call; [ ] = another dose, or the depositor's remark. An excerpt weighted towards active compounds, which were near 2.6% of everything screened.

O=[N+]([O-])c1cc(Oc2cccnc2)cc([N+](=O)[O-])c1	none
COc1ccc(S(=O)(=O)NC(C)(C)C)cc1-c1nnc2c3ccccc3c(C)nn12	none
Cc1cc(C(=O)Nc2cccc(S(=O)(=O)N3CCCCC3)c2)c2ccccc2n1	Mcl1-Noxa inh 65
Cc1ccc(/C=N/OC(=O)c2c(C)noc2-c2snnc2C)cc1	Mcl1-Bid inh 63 (no result: Bim-Mcl-1)
Nc1nc(-c2cccs2)c(CC(=O)O)s1	none
N#Cc1ccc(-c2cccnc2)nc1SCC(=O)Nc1sc2c(c1C#N)CCC2	Mcl1-Noxa inh 60
C#CCOCCOCCOCCNc1nc(N2CCN(C(=O)[C@H](Cc3cc4ccccc4[nH]3)n3cc([C@@H](N)CC(C)C)nn3)CC2)nc(N2CCN(C(=O)[C@H](Cc3cc4ccccc4[nH]3)n3cc([C@@H](N)CC(C)C)nn3)CC2)n1	Mcl1-Bid inh 75, Mcl1-Noxa inh 54
COc1ccc(NC(=S)Nc2ccc3nccnc3c2)cc1	Mcl1-Noxa inh 51.8
C=CCn1c(NS(=O)(=O)c2ccccc2)c(S(=O)(=O)c2ccc(C)cc2)c2nc3ccccc3nc21	none
CCCn1c(=O)[nH]c(=O)c2c1nc(-c1ccc3c(c1)OCCO3)n2CCN1CCOCC1	14-3-3 Bad PPI 72
C/C(=N\NC(N)=O)c1cccc(Cl)c1	14-3-3 Bad PPI 75[fluorescence artefact?]
COc1ccc(C(c2c(O)cc(C)oc2=O)c2c(O)cc(C)oc2=O)cc1	Mcl1-Noxa inh 76
COc1cc(Cl)c(C)cc1NC(=O)CCCn1c(=O)oc2ccccc21	Mcl1-Bid inh 95
Cn1c(=Nc2ccccc2)sc2ccccc21	none
Cc1cc(OCCN2CCC(Cc3ccccc3)CC2)ccc1[N+](=O)[O-]	none (no result: Mcl1-Bid inh, Mcl1-Noxa inh, eIF4E-4G inh, Bim-Mcl-1, 14-3-3 Bad PPI)
COc1ccc(C(=O)NCC(=O)N2CCN(C(=O)c3ccco3)CC2)cc1	none (no result: Mcl1-Bid inh, Mcl1-Noxa inh, eIF4E-4G inh, Bim-Mcl-1, 14-3-3 Bad PPI)
CCCCCCNS(=O)(=O)c1ccc(NC(=O)C2CCCO2)cc1 (configuration not stated)	none
COc1cc(C#CC#CCN2CCCCC2)ccc1O	Mcl1-Noxa inh 51
CCOC(=O)N1CCN(C(=O)c2ccc3c(SCC(=O)O)c4c(nc3c2)CCCC4)CC1	none
NNC(=O)c1c[nH]c2ccc(OCc3ccccc3)cc12	none (no result: Mcl1-Bid inh, Mcl1-Noxa inh, eIF4E-4G inh, Bim-Mcl-1, 14-3-3 Bad PPI)
CCOC(=O)N1CCN(C(=O)c2ccc3c(=O)n(Cc4ccc(OC)cc4)c(=S)[nH]c3c2)CC1	none
CCOC(=O)Cc1csc(SCC(=O)Nc2sc3c(c2C(N)=O)CCC3)n1	Mcl1-Noxa inh 71
CCCCC1CN2CCc3c([nH]c4ccccc34)C2(C)C1 (configuration not stated)	none (no result: Mcl1-Bid inh, Mcl1-Noxa inh, eIF4E-4G inh, Bim-Mcl-1, 14-3-3 Bad PPI)
Cn1nc(C(=O)NCCOc2ccccc2)c2ccccc2c1=O	14-3-3 Bad PPI 75
C=CCNCc1cccn1-c1sc2c(c1C#N)CCCC2	14-3-3 Bad PPI 70.7
CC(=O)Nc1ccnc(-c2cccnc2)n1	eIF4E-4G inh 86
CN(C)C(=O)c1ccc(Oc2ccc(C(=O)N(C)C)cc2)cc1	none
CCOC(=O)Cc1csc(SCC(=O)Nc2nccs2)n1	none (no result: Mcl1-Bid inh, Mcl1-Noxa inh, eIF4E-4G inh, Bim-Mcl-1, 14-3-3 Bad PPI)
COc1cc(CNc2ccc3[nH]c(=O)[nH]c3c2)cc(Cl)c1OCC(=O)NC(C)(C)C	Mcl1-Noxa inh 59
O=C(NCC1CCCO1)c1onc(CSc2ccccc2)c1C(=O)O (configuration not stated)	14-3-3 Bad PPI 72
c1ccc(C[C@H]2CNCCN2CC2(c3ccccc3)CC2)cc1	none (no result: Mcl1-Bid inh, Mcl1-Noxa inh, eIF4E-4G inh, Bim-Mcl-1, 14-3-3 Bad PPI)
CCOC(=O)c1sc(NC(=O)CSc2nnc(-c3ccco3)n2CC)c(C(=O)OCC)c1C	Mcl1-Noxa inh 64
O=C1S/C(=C\C=C\c2ccco2)C(=O)N1c1ccc(O)cc1	Mcl1-Noxa inh 56
O=C(O)Cc1sc(Nc2ccc(Cl)cc2)nc1-c1cccs1	Mcl1-Noxa inh 73 (no result: MCL1-BIM inh)
O=C1C(Cc2ccccc2)Nc2ncnc(N3CCN(c4ccccc4)CC3)c2N1Cc1ccc(Cl)cc1 (configuration not stated)	none (no result: Mcl1-Bid inh, Mcl1-Noxa inh, eIF4E-4G inh, Bim-Mcl-1, 14-3-3 Bad PPI)
Cc1cc(C)c(NN=c2c(=O)c3ccccc3c2=O)c(C)c1	none
CC(=O)c1ccc(NC(=O)CSc2ccsc2[N+](=O)[O-])cc1	Mcl1-Noxa inh 87, eIF4E-4G inh 32 (no result: MCL1-BIM inh)
Cc1sc(NC(=O)c2ccco2)c(CN2CCN(c3ccccc3)CC2)c1C	14-3-3 Bad PPI 80
Cc1ccc(C)c(C(C)NC(=O)c2ccc(Br)o2)c1 (configuration not stated)	none
CCN1CCC(NCCc2ccc(F)cc2)CC1	none (no result: Mcl1-Bid inh, Mcl1-Noxa inh, eIF4E-4G inh, Bim-Mcl-1, 14-3-3 Bad PPI)
COc1ccc(CN2CCN(C(=O)CC(C)C)CC2)cc1OC	14-3-3 Bad PPI 74
CCc1ccc(NC(=O)C(C)Sc2nnc(CN3CCCC3)o2)cc1 (configuration not stated)	none (no result: Mcl1-Bid inh, Mcl1-Noxa inh, eIF4E-4G inh, Bim-Mcl-1, 14-3-3 Bad PPI)
C[C@H](NC(=O)c1nc[nH]c1C(=O)N[C@@H](CCCCNC(=O)OC(C)(C)C)C(=O)OC(C)(C)C)c1ccccc1	none (no result: Bim-Mcl-1)
O=C(NCc1cccnc1)c1cc2nc(-c3ccc4c(c3)OCO4)cc(C(F)(F)F)n2n1	Mcl1-Bid inh 83
COc1ccc(COC(=O)C2CCN(C(=O)c3ccc(Cl)cc3)CC2)cc1F	none (no result: Mcl1-Bid inh, Mcl1-Noxa inh, eIF4E-4G inh, Bim-Mcl-1, 14-3-3 Bad PPI)
